{
  "source": "PubChem BioAssay (NCATS)",
  "note": "Results filed as inconclusive are left out. Activity calls are given as the source filed them. Calls come from the whole dose curve; as a rule, active = well fitted inhibition curve with a large enough effect; inconclusive = small, poorly fitted or top-dose-only effect; inactive = no such curve, though single readings can be large or run the other way. % is set by controls: 0 for no effect and ±100 for the full control effect; potency is the fitted concentration of half-maximal effect.",
  "data": [
    {"experiment": "qHTS for Inhibitors of the Aldehyde Dehydrogenase Family (ALDH1A2, ALDH1A3, ALDH2, ALDH3A1) (AID 2061307); note: nearly all actives have a fitted effect of over 50% in size; for Potency: test system not described further here", "conditions": "ALDH inhibition qHTS; series mostly up to 50.3 µM; activity change, negative = inhibition: at the top concentration", "values": [
      {"smiles": "Cc1ccc(C)n1-c1sccc1C#N", "Potency": "7.12 µM (active)"},
      {"smiles": "O=C(NCc1ccccc1Cl)c1ccc(-c2nn[nH]n2)cc1", "activity change, negative = inhibition": "-27.2% [at 34.4 µM] (inactive)"},
      {"smiles": "CCN1CCN(C(=S)c2ccc([N+](=O)[O-])cc2)CC1", "activity change, negative = inhibition": "-3.34% (inactive)"},
      {"smiles": "O=C(N/N=C/c1ccc(Sc2ccccn2)s1)c1cccc(F)c1", "Potency": "15.9 µM (active)"},
      {"smiles": "Cc1ccc(CNS(=O)(=O)c2ccc3c(c2)CN(C(=O)c2cccnc2)CC3)o1", "activity change, negative = inhibition": "-26% [at 34.4 µM] (inactive)"},
      {"smiles": "CC(C)Oc1ccc(-c2nc(C(=O)Nc3ncn[nH]3)cs2)cc1", "Potency": "3.55 µM (active)"},
      {"smiles": "O=C(Cc1ccc(-c2csc(Nc3ccc(F)cc3)n2)s1)N1CCOCC1", "Potency": "7.12 µM (active)"},
      {"smiles": "COc1ccc(NC(=O)c2ccc3ccccc3n2)cc1S(N)(=O)=O", "activity change, negative = inhibition": "-34.1% [at 34.4 µM] (inactive)"},
      {"smiles": "O=C(Nc1cccc(-c2ccc(N3CCOCC3)nn2)c1)Nc1ccccc1C(F)(F)F", "activity change, negative = inhibition": "-15.6% [at 34.4 µM] (inactive)"},
      {"smiles": "COc1ccc(C(=O)N=Nc2c(O)n(Cc3c(Cl)cccc3Cl)c3ccccc23)cc1", "activity change, negative = inhibition": "53.1% (inactive)"},
      {"smiles": "Cc1sc(-n2nc(-c3ccccc3)c(Cc3ccc(S(N)(=O)=O)cc3)c2N)nc1C(=O)O", "activity change, negative = inhibition": "-18.3% (inactive)"},
      {"smiles": "Cc1ccc2c(c1)/C(=C\\C(=O)c1cccnc1)C(=O)N2", "activity change, negative = inhibition": "4.36% (inactive)"},
      {"smiles": "COc1cc(O)c(C(CC(=O)N2CC(C)CC(C)C2)c2ccc(S(=O)(=O)N(C)C)cc2)c(OC)c1", "note": "(stereo not given)", "activity change, negative = inhibition": "-25.1% (inactive)"},
      {"smiles": "Nc1c(Cc2ccc(S(N)(=O)=O)cc2)c(-c2ccccc2)nn1-c1nc(C(=O)O)co1", "activity change, negative = inhibition": "-2.94% (inactive)"},
      {"smiles": "Cc1ccc(NC(=O)c2cc(-c3cccs3)on2)cc1C", "activity change, negative = inhibition": "-52.3% [at 34.4 µM] (inactive)"},
      {"smiles": "CCOc1ccccc1NC(=O)c1nn(-c2ccc(OC)cc2)c(=O)c2c1c1ccccc1n2C", "activity change, negative = inhibition": "-4.51% [at 34.4 µM] (inactive)"},
      {"smiles": "COc1ccc(-n2c(C)c(C(=O)O)c3cc(O)ccc32)cc1", "activity change, negative = inhibition": "-1.76% [at 34.4 µM] (inactive)"},
      {"smiles": "N#Cc1ccc(NC(=O)Cn2cnc3ccccc3c2=O)cc1", "activity change, negative = inhibition": "-22.5% [at 34.4 µM] (inactive)"},
      {"smiles": "Cc1oc(-c2ccc(C(F)(F)F)cc2)nc1COc1cccc2cc(NS(=O)(=O)C(F)(F)F)ccc12", "Potency": "12.7 µM (active)"},
      {"smiles": "COc1ccc(C(N)=O)cc1NC(=O)c1ccn(-c2ccc(F)cc2)n1", "activity change, negative = inhibition": "3% [at 34.4 µM] (inactive)"},
      {"smiles": "O=C1c2ccccc2-c2nnc(-c3ccncc3)cc21", "activity change, negative = inhibition": "-23.4% (inactive)"},
      {"smiles": "CCc1cccc(C)c1Nc1c(-c2ccc(N(C)C)cc2)nc2ncccn12", "activity change, negative = inhibition": "-28.1% (inactive)"},
      {"smiles": "Fc1cccc(F)c1CNCc1cccnc1-n1cccn1", "Potency": "3.98 µM (active)"},
      {"smiles": "CC(=O)c1c(C)[nH]c2ccc(O)cc12", "activity change, negative = inhibition": "4.59% [at 34.4 µM] (inactive)"},
      {"smiles": "NCC(=O)Nc1ccc2c(c1)Oc1cc(NC(=O)CN)ccc1C21OC(=O)c2ccccc21", "activity change, negative = inhibition": "216% (inactive)"},
      {"smiles": "O=c1cc(N2CCNCC2)nc2sc(-c3cccc(-c4ccsc4)c3)nn12", "Potency": "6.31 µM (active)"},
      {"smiles": "Cc1ccccc1Cn1cnc2cc(-c3cccc(NC(=O)Cc4ccccc4)n3)ccc21", "note": "(tested in a mixture with another compound)", "activity change, negative = inhibition": "-8.56% (inactive)"},
      {"smiles": "Cc1ccccc1C(=O)n1ccc2cc(-c3cccc(NC(=O)Cc4ccccc4)n3)cnc21", "activity change, negative = inhibition": "-20.7% (inactive)"},
      {"smiles": "O=C(N/N=C/c1ccc(Sc2cccc3cccnc23)o1)c1cccc(F)c1", "Potency": "7.12 µM (active)"},
      {"smiles": "O=[N+]([O-])c1ccc(NC(=S)N=Nc2c(O)[nH]c3ccccc23)cc1", "Potency": "7.12 µM (active)"},
      {"smiles": "COc1ccc(CC2NCCC3=CC(=O)CCC32)cc1O", "note": "(stereo not given)", "activity change, negative = inhibition": "0% (inactive)"},
      {"smiles": "CC(C)(C)CNc1ncnc2ccc(-c3ccc4c(c3)OCO4)cc12", "activity change, negative = inhibition": "88.6% (inactive)"},
      {"smiles": "COCCn1cc(NC(=O)CSC(C)C)ccc1=O", "activity change, negative = inhibition": "-14.5% (inactive)"},
      {"smiles": "NS(=O)(=O)c1ccc(Cc2cn(-c3nc(C(=O)O)cs3)c3ccccc23)cc1", "activity change, negative = inhibition": "-6.95% (inactive)"},
      {"smiles": "Cc1csc(-c2cccc(C(=O)Nc3ccc(F)c(F)c3F)c2)n1", "activity change, negative = inhibition": "-37.3% [at 34.4 µM] (inactive)"},
      {"smiles": "COC(=O)CC(=O)Nc1ccccc1C(=O)O", "activity change, negative = inhibition": "-6.46% (inactive)"},
      {"smiles": "Cc1ccc(-c2cc3c(nn2)-c2ccccc2C3=O)cc1", "activity change, negative = inhibition": "-15.1% (inactive)"},
      {"smiles": "Cn1ccc(=Nc2ccc(NC(=O)c3ccc(N=c4ccn(C)c5ccc([N+](=O)[O-])cc45)cc3)cc2)cc1", "Potency": "8.96 µM (active)"},
      {"smiles": "O=C(O)c1csc(-n2[nH]c(-c3ccc(F)c(Cc4ccccc4)c3)cc2=O)n1", "Potency": "22.5 µM (active)"},
      {"smiles": "O=C(Nc1ccccc1C(=O)Nc1cccc(C(F)(F)F)c1)c1cccc([N+](=O)[O-])c1", "Potency": "3.55 µM (active)"}
    ]}
  ]
}
